Pol III holo inh = DNA polymerase III holoenzyme inhibition; reconstituted DNA polymerase III holoenzyme replication, biochemical; Potency, µM (titrated, usually from 57.1 µM), for the others: at the highest dose activity change, negative = inhibition; hit rate 0.25% among 71,000; AID 603; also: % is scaled to controls: 0 for no effect and ±100 for the full control effect
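Reconstituted *E. coli* holoenzyme (0.35 nM Pol III, 1 nM beta, 154 nM SSB, 2 nM primase) was preincubated with compound for 15 min at RT. Synthesis on 1.4 nM ssM13Gori ran 35 min, then was stopped with PicoGreen/EDTA and read as dsDNA fluorescence.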
Tau filament bind = binds recombinant human tau filaments. P10636. recombinant tau filaments, thioflavin S fluorescence, 15 h; filaments grown with octadecylsulfate alongside compound. Potency, µM (series often up to 57.1 µM), for inactives: top-dose activity change, negative = inhibition. hit rate 2% among 71,000;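 also: % is scaled to controls: 0 for no effect and ±100 for the full control effect; actives lower thioflavin S fluorescence by blocking filaments or displacing dye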
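ThS-based fibril read: tau 1 uM final, inducer ODS 30 uM final, 37 C for 15 h, ex 450/em 510 nm.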
Casp1 inh = caspase-1 (human) inhibition, allosteric or competitive. P29466. Caspase-1 enzyme, Ac-WEHD-AFC fluorogenic rate. Potency, µM (series often up to 57.5 µM), inactives show top-dose activity change, negative = inhibition, actives largely listed as inhibitors. hit rate 0.03% among 75,000. AID 900;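 also: plate controls were vehicle for no effect and no substrate for full effect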
15-hLO inh = inhibitors of human 15-lipoxygenase (ALOX15); Potency, µM (top dose mostly 57.1 µM), for the others: top-dose activity change, negative = inhibition, hits mostly inhibitors; purified 15hLO-1, xylenol orange hydroperoxide absorbance; AID 887; P16050; hit rate 1.4% among 74,000; also: % is scaled to controls: 0 for no effect and ±100 for the full control effect; nearly all actives have a fitted effect of over 55% in size
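Compounds were preincubated 15 min at room temperature with 40 nM purified human enzyme (25 mM Hepes pH 7.5, 0.01% Triton X-100); 50 uM arachidonic acid reacted 6 min. Fe-xylenol orange detection, 30 min, absorbance ratio 573/405 nm.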
Casp7 inh = caspase-7 (human) inhibition, allosteric or competitive | P55210 | recombinant caspase-7, Ac-DEVD-AFC fluorescence rate | Potency, µM (series often up to 57.5 µM), for the others: at the top dose activity change, negative = inhibition, hits mostly inhibitors | hit rate 0.02% among 75,000; active = well fitted inhibition curve with a large enough effect in the main read-out, with a control signal flat, not every such curve was filed as active; inconclusive = small, poorly fitted or top-dose-only effect, or a change in a side signal; also: % of control where 0% means no effect
Numbers without * were called inactive; ? = inconclusive; nt = not tested or not shown; [ ] = dose if it differs, or a comment. Most compounds without a hit are left out; they make up all but 3.2% or so of the library. Unless noted, calls follow the shape of the dose curve; as a rule, active = well fitted curve in the direction sought with a large enough effect; inconclusive = small, poorly fitted or top-dose-only effect, or another doubt; inactive = no such curve, though single readings can be large; an effect the other way counts as inactive or inconclusive. Potency is read from the fitted curve at half-maximal effect.

SMILES	Pol III holo inh	Tau filament bind	Casp1 inh	15-hLO inh	Casp7 inh
C=C/C1=C/Cc2ccccc2C(C[N+](=O)[O-])C(C(=O)OC)(C(=O)OC)C1 (stereo unspecified)	nt	nt	0%[11.5 µM]	-12%[11.4 µM]	-1%[11.5 µM]
Cn1c(=O)[nH]c(=O)c2c1nc(SCC(=O)O)n2CCc1ccccc1	-4%	15%	-4%	6.3µM*	-1%
CCCC(=O)NCCCCNC(=O)CCC	-4%	17%	0%	3%	0%
COCC(C)OC(=O)C(C#N)c1nc2ccccc2nc1N1CCN(Cc2ccccc2)CC1 (stereo unspecified)	-3%	3.2µM*	-13%	12%	-13%
CSC1=C(C#N)C2(CCCC2)C(C#N)=C(N)N1	-13%	7%	2%	?	1%
CCOC(=O)c1sc(NCc2ccco2)c(-c2nc3ccccc3s2)c1N	-5%	10%	-7%	-15%	-8%
CCOC(=O)c1cnc2c(C(=O)OC)cccc2c1NCc1ccco1	-10%	13µM*	-9%	-10%	-5%
O=C(Nc1ccccc1C(F)(F)F)N1CCN(c2ccc3nnc(-c4ccc(F)cc4)n3n2)CC1	nt	nt	-2%	-7%	-3%
COCCOC(=O)C(C#N)c1nc2ccccc2nc1N1CCN(Cc2ccccc2)CC1 (stereo unspecified)	-4%	?	nt	-8%	?
COc1ccccc1OCCCCNCCO	-1%	13%	1%	-15%	-4%
COc1cc(CNc2ccc3[nH]c(=O)[nH]c3c2)cc(Cl)c1OCC(=O)NC(C)(C)C	-8%	10µM*	?	?	-16%
O=c1c(-c2ccc(Cl)cc2)nc2cnc(N3CCNCC3)nc2n1Cc1cccs1	25µM*	3.2µM*	nt	?	?
CN(C)c1ccc(NC(=O)Cn2cc3c(n2)CCCC3)cc1	-11%	13µM*	-3%	-18%	-3%
CC(=O)Nc1ccc2c(c1)/C(=C/c1ccc([N+](C)(C)C)cc1)c1ccccc1-2	-14%[11.4 µM]	3.2µM*	0%[11.5 µM]	8%[11.4 µM]	-1%[11.5 µM]
O=C1NCCCC2c3cc(O)c4ccccc4c3OC12N1CCCCC1 (stereo unspecified)	-10%	?	32µM*	?	?
CCN(CC)C(=O)CSc1ncnc2c1nnn2-c1ccc(F)cc1	nt	nt	-3%	2%	2%
COc1ccc(OC)c(Nc2nc(-c3sc(N)nc3C)cs2)c1	-5%	10µM*	-3%	-2%	-2%
CC(C)Cc1cc(C(=O)Nc2ccc3c(c2)OCO3)no1	-4%	10%	-4%	-2%	0%
Nc1ccc(S(=O)(=O)NCCS(=O)(=O)O)cc1	-5%[11.4 µM]	0%[11.4 µM]	-2%[11.5 µM]	1%[11.4 µM]	1%[11.5 µM]
O=C(COc1ccccc1Cl)N1CCN(c2ccc(F)cc2)CC1	0%	4%	-2%	-6%	1%
O=C(CNCC1CCCO1)Nc1ccc(N2CCCCCC2)cc1 (stereo unspecified)	-5%	32µM*	-1%	-27%	0%
CC(C)=CCC/C(C)=C/CO/N=C1/C[C@@H](O)[C@@H](O)[C@@H]2[C@@H]3C(=O)N(Cc4ccccc4)C(=O)[C@H]3CC[C@@H]12	nt	nt	-1%[11.5 µM]	7%[11.4 µM]	0%[11.5 µM]
C=CCOC(=O)C(C(C)=O)C(NC(=O)OC)c1ccco1 (stereo unspecified)	nt	nt	-3%[11.5 µM]	11%[11.4 µM]	1%[11.5 µM]
CCCCCCCC/C=C\CCCCCCCC(=O)O	-3%	32µM*	-9%	-6%	-10%
CCOC(=O)C1=C(N)n2c(s/c(=C\c3ccco3)c2=O)=C(C(=O)OCC)C1c1ccco1 (stereo unspecified)	0%	16µM*	?	-23%	-24%
SMILES	Pol III holo inh	Tau filament bind	Casp1 inh	15-hLO inh	Casp7 inh
CCCCCCCC/C=C\CCCCCCCC(=O)N(CCO)CCO	-2%	78%	-13%	1.3µM*	-17%
O=C1CC(N2CCC(c3nc4ccccc4[nH]3)CC2)C(=O)N1Cc1ccccc1 (stereo unspecified)	-2%	4%	0%	0%	-2%
CCOc1ccc2nc(NC(=O)c3ccoc3C)sc2c1	-5%[11.4 µM]	134%[11.4 µM]	-1%	4µM*	-1%
CCN(CC)c1ccc(NC(=O)c2cccc(C)c2OC)c(C)c1	-1%	25µM*	-3%	?	-4%
Cc1ccccc1Nc1nnc(SCC(=O)NC(=O)NCc2ccco2)s1	-6%	-9%	-1%	16µM*	-15%
CC1=C(/C=C/C(C)=C/C=C/C(C)=C/C(=O)Nc2ccc(O)cc2)C(C)(C)CCC1	-10%	3.2µM*	-6%	?	-3%
CC[C@@H](c1ccccc1)n1c(=O)n2n(c1=O)[C@H]1[C@H](O)[C@H]3O[C@H]3C(=O)[C@H]1CC2	nt	nt	3%[11.5 µM]	10%[11.4 µM]	-9%[11.5 µM]
O=C(N/N=C\c1ccccc1O)c1ccccc1O	?	32µM*	-4%	-17%[25.6 µM]	-22%
CC(=O)O[C@H]1CC[C@@]2(C)C(=CC[C@@H]3[C@@H]4CC[C@H](c5cc(C(F)(F)F)n(C(C)=O)n5)[C@]4(C)CC[C@@H]32)C1	-5%[11.4 µM]	29%[11.4 µM]	3%[11.5 µM]	-2%[11.4 µM]	-1%[11.5 µM]
O=C(O)CCC(=O)c1ccc[nH]1	-6%[11.4 µM]	3%[11.4 µM]	-1%[11.5 µM]	10%[11.4 µM]	2%[11.5 µM]
CC(=O)N1CCC2(CCCN(c3ccc(-c4ccccc4)cc3)C2)CC1	5%	-28%	-9%	?	-8%
O=c1[nH]c(SCc2c(Cl)c(Cl)c(Cl)c(Cl)c2Cl)nc(=S)[nH]1	-5%[11.4 µM]	10%[11.4 µM]	3%[11.5 µM]	-9%[11.4 µM]	?
CSc1ccc2c(c1)N(CCC1CCCCN1C)c1ccccc1S2 (stereo unspecified)	nt	nt	-2%	-12%	0%
C[C@@H]1C[C@H](C)CN(S(=O)(=O)c2cc(Cl)c(Oc3ccc([N+](=O)[O-])cc3Cl)c(Cl)c2)C1	-11%[11.4 µM]	-25%[11.4 µM]	1%[11.5 µM]	13%[11.4 µM]	-3%[11.5 µM]
c1ccc(Nc2ncnc3c2oc2ccccc23)cc1	-4%	24%	-3%	-22%	1%
COCc1cc(=O)n2c(-c3ccccc3OC)n[nH]c2n1	-5%	-7%	-3%	-5%	-1%
CN1CCN(c2nc3c(c(=O)n(C)c(=O)n3C)n2CCSc2nc3ccccc3s2)CC1	-8%	-18%	2%	1.6µM*	1%
COc1cc(N=c2ssnc2Cl)cc(OC)c1OC	-4%	10%	1%	3.2µM*	-1%
COc1ccc2c3c(ccc2c1)N[C@H](C(=O)O)CC3	-8%[11.4 µM]	-1%[11.4 µM]	1%[11.5 µM]	-8%[11.4 µM]	3%[11.5 µM]
O=C(O)CSc1cc(-c2ccccc2)nc2ccccc12	8%[11.4 µM]	-2%[11.4 µM]	-2%[11.5 µM]	-4%[11.4 µM]	-2%[11.5 µM]
CC1(C(=O)Nc2nccs2)Cc2ccccc2C(=O)O1 (stereo unspecified)	-5%	13µM*	-4%	?	-6%
Cc1cc(C)cc(OCC(=O)Nc2ccc(N3CCCC3)cc2)c1	nt	nt	-4%	-27%	-4%
CCOC(=O)N1CCC(NC(=O)c2cccc3c2C(=O)N(c2ccc(OC)cc2)C3)CC1	-7%	26%	0%	?	-22%
